Experiment [1] is described as follows: qHTS to identify inhibitors of the type 1 interferon - major histocompatibility complex class I in skeletal muscle: primary screen against the NCATS LOPAC collection (AID 1347405).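 Further: lytic HiBiT luminescence reporting HLA-B protein level.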 Further: potency means the concentration at half of the fitted maximal effect. The method, boiled down: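 Luminescence from HiBiT fused to endogenous HLA-B in CRISPR-engineered human myoblasts served as the read-out. Cells received 4.0 ng/ml IFN-beta plus compound (seven concentrations, 1:4.3 steps, highest 46 uM final) for 24 hrs before lytic detection.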
(In qHTS, concentration-response curves come from the screen itself.)

Experiment [2] can be described thus: qHTS for inhibitors of adenylyl cyclases using a fission yeast platform: a pilot screen against the NCATS LOPAC library (AID 1347410).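 Further: plate controls were DMSO vehicle for no effect and DPI positive control for full effect.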 In outline:
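Growth medium went into the plates first, then compounds were pinned (final up to 57 µM), then CHP2027 yeast were added. Plates were incubated overnight (18 h) at 30C in the dark, and GFP was measured by laser scanning cytometry.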

Experiment [3] deals with Protein phosphatase 1D (Homo sapiens) (UniProt O15297). The experiment is described as follows: RapidFire Mass Spectrometry qHTS Assay for Modulators of WT P53-Induced Phosphatase 1 (WIP1) (AID 1347424).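 Further: amount of dephosphorylated VEPPL-S-QETFS peptide product formed by WIP1; series mostly up to about 63 µM; plate controls were DMSO wells for no effect and GSK830371 inhibitor control at 10 µM for full effect.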 The method, boiled down: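 WIP1 (10 nM final) was preincubated 1 h at room temperature with compounds in Tris-HCl pH 7.5, 30 mM MgCl2, TCEP, EGTA, BSA; 2 uM VEPPL-pS-QETFS phosphopeptide was added for 5 min, quenched with formic acid, and dephosphorylated product quantified by RapidFire MS.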

For experiment [4] the target is unchanged. The experiment is described as follows: Rhodamine-PBP qHTS Assay for Modulators of WT P53-Induced Phosphatase 1 (WIP1) (AID 1347425). Further: % of control where 0% means no effect. In outline: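 The read-out is the change in Rhodamine-PBP fluorescence (f1 - f0, ex 525/em 598 nm) as Pi is released, read each minute for 11 min. Final reaction: 5 nM WIP1, 10 uM phosphopeptide VEPPL-pS-QETFS, 10 uM Rh-PBP, 50 mM Tris-HCl pH 7.5, 30 mM MgCl2. Compound was preincubated with enzyme for 1 hour at room temperature.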

Experiment [5] can be described thus: Validation qHTS assay for inhibitors of Activation Induced Cytidine Deaminase (AID): UDG Counterscreen signal (AID 1347427). Further: 0% is about no effect. The method, boiled down:
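Counterscreen read of UDG activity (2 U/mL, 4/3x) in the FRET deamination format with AID (1 uM, 4/3x), DJC20/DJC23 substrates (250 nM, 4x), 4 h at room temperature. NaOH stop, fluorescence at 560 ex/665 em.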

Experiment [6] has as its target Single-stranded DNA cytosine deaminase (Homo sapiens) (UniProt Q9GZX7). The experiment is described as follows: Validation qHTS assay for inhibitors of Activation Induced Cytidine Deaminase (AID): AID signal (AID 1347429). Further: potency means the concentration at half of the fitted maximal effect. In outline: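 Fluorescence at 540 nm excitation and 590 nm emission reports ssDNA cytosine deamination by AID, with UDG in the same well. Compound-treated reactions ran 4 hr at room temperature with DJC20/DJC23 substrate, followed by 30 min NaOH treatment.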

Experiment [7] can be described thus: Primary qHTS for inhibitors of La Crosse Virus (LACV) - induced cell death in SH-SY5Y cells (AID 1508616).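 Further: top concentration of the series differs between compounds; 0% = infected DMSO wells and 100% = uninfected DMSO wells; higher means more rescue of cells from virus-induced death.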 In outline:
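Protection against LACV-induced cell death is scored in SH-SY5Y cells exposed to compounds and virus (0.01 MOI) for 6 days. Data normalized to virus-infected DMSO wells and virus-free DMSO wells.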

The target of experiment [8] is Calcium and integrin-binding protein 1 (Homo sapiens) (UniProt Q99828). Put plainly: Validation qHTS for Identification of Calcium Integrin Binding protein 1 (CIB1) Competitor (AID 1508618). Further: on the % scale 0 is the no-effect control and ±100 the full control effect. The method, boiled down: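 CIB1-GST (1 uM final) incubated 15 min at room temperature with compounds (up to 114 uM), then FITC-labelled alphaIIb peptide (100 nM) added. FP read (Ex 480/Em 540) after 15 min, pH 7.4 buffer containing 5 mM CaCl2.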

Experiment [9] has the same target. Put plainly: Primary qHTS for Identification of Calcium Integrin Binding Protein 1 (CIB1) Competitor (AID 1508620).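 Further: GST tagged CIB1 binding a fluorescein labelled alphaIIb integrin peptide tracer; top concentration of the series differs between compounds; on the % scale 0 is the no-effect control and ±100 the full control effect.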 The method, boiled down: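 Fluorescence polarization competition: CIB1-GST (1 uM final) preincubated with compound 15 min at room temperature, then FITC-labeled alphaIIb peptide (100 nM final) added for another 15 min. Polarization read at Ex 480/Em 540.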

Experiment [10] in a line: Cell Viability qHTS for small molecule stabilizers of the endoplasmic reticulum resident proteome (AID 1508629).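 Further: human SH-SY5Y neuroblastoma cells carrying the GLuc-SERCaMP reporter; compound exposure about 46 h in total before the viability read; on the % scale 0 is the no-effect control and ±100 the full control effect.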 The note with it: cell viability counter-screen, 100 nM thapsigargin for final 4 h.
A short description of experiment [11]: Primary qHTS for small molecule stabilizers of the endoplasmic reticulum resident proteome: Secreted ER Calcium Modulated Protein (SERCaMP) assay (AID 1508630). Further: on the % scale 0 is the no-effect control and ±100 the full control effect. In outline: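 GLuc-SERCaMP-expressing SH-SY5Y cells, pretreated 16 h with compound, are challenged with thapsigargin to empty ER calcium stores; after 4 h, coelenterazine is added directly to the medium and luminescence is imaged.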

The nature of experiment [12]: A High-Content qHTS Against Drug Library for the Identification of Small Molecules that Inhibit DYT1 Early Onset Primary Dystonia-Associated Cell Pathology (AID 1645839; calls by dose curve; further: series mostly up to about 46 µM). The method, boiled down:
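Readout: %pathology, the punctate EGFP-TorsinA distribution from imaging, as the primary channel and cell count as the toxicity counterscreen. HEK293 Flp-In cells expressing delE TorsinA were induced with tetracycline and treated with compound for 48 h.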

Experiment [13] deals with Cytochrome P450 2D6 (Homo sapiens) (UniProt P10635). Put plainly: Cytochrome P450 family 2 subfamily D member 6 (CYP2D6) small molecule antagonists: luciferase biochemical (cell-free) qHTS assay (AID 1645840; active means well fitted curve in the direction sought with a large enough effect in the repeat runs; an effect the other way counts as inactive or inconclusive; further: nearly all actives have a fitted effect of over 55% in size; further: potency means the concentration at half of the fitted maximal effect). In outline:
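P450-Glo luminescent screen: recombinant CYP2D6 enzyme–proluciferin substrate mix preincubated with compound 10 min at room temperature, then NADPH regeneration added for 1 h at room temperature. Detection reagent added for 20 min; luciferin light read as relative luminescence units.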

The target of experiment [14] is Cytochrome P450 2C9 (Homo sapiens) (UniProt P11712). The experiment is described as follows: Cytochrome P450 family 2 subfamily C member 9 (CYP2C9) small molecule antagonists: luciferase biochemical (cell-free) qHTS assay (AID 1645842; active means well fitted curve in the direction sought with a large enough effect in the repeat runs; an effect the other way counts as inactive or inconclusive; further: nearly all actives have a fitted effect of over 55% in size; further: potency means the concentration at half of the fitted maximal effect). The method, boiled down: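 Luminescence, after 20 min with luciferin detection reagent, reflected CYP2C9 turnover during a 1 h NADPH-driven reaction at 37C. Enzyme-substrate mix contained 0.4% bovine serum albumin and was preincubated with compound 10 min at room temperature.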

Experiment [15] can be described thus: qHTS to identify inhibitors of the type 1 interferon - major histocompatibility complex class I in skeletal muscle: primary screen against the NCATS Mechanism Interrogation Plate v5.0 (MIPE) Libary (AID 1347411). Further: potency means the concentration at half of the fitted maximal effect; nearly all actives have a fitted effect of over 65% in size. The method, boiled down: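 Luminescence from HiBiT-tagged endogenous HLA-B*08:01 served as the MHC class I read-out. CRISPR-engineered C25cl48 human myoblasts received 4.0 ng/ml IFN-beta plus compound for 24 hrs, with an 11-point, 1:3 series topping at 46 uM final.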

For experiment [16], the target named is Papain (Carica papaya) (UniProt P00784). The experiment is described as follows: Primary qHTS assay for inhibitors of the protease papain (AID 1645873).
Experiment [17] can be described thus: Primary qHTS for inhibitors of nuclear receptor binding SET domain protein 2 (NSD2) in an isogenic RCH-ACV NSD2 p.E1099K mutant (9B) (AID 1645876). Further: nearly all actives have a fitted effect of over 70% in size. Further: potency means the concentration at half of the fitted maximal effect.
The nature of experiment [18]: qHTS to identify inhibitors of the type 1 interferon - major histocompatibility complex class I in skeletal muscle: primary screen against the NCATS Pharmaceutical Collection (AID 1347407). The method, boiled down: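 Cells were seeded with 4 ng/ml IFN-beta, incubated 1 h, then dosed with compounds over eight 1:5 steps up to 46 uM final. After 24 h at 37 C, HiBiT lytic reagent was added and luminescence read after 10 min lysis in the dark.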

Values joined by “and” are separate entries in the source; they are usually repeats but may differ in a detail not shown here. Equal values may be shown once. Values without a mark were called inactive. Records with an inconclusive call do not appear. Active and inactive are the calls of the source. Unless noted, the call rests on the fitted dose curve; in most records, active means well fitted curve in the direction sought with a large enough effect; inconclusive means small, poorly fitted or top-dose-only effect, or another doubt; inactive means no such curve, though single readings can be large; an effect the other way counts as inactive or inconclusive.

Data on nine compounds can be found in PubChem BioAssay (NCATS).

Sequence of Cytochrome P450 2D6 (Homo sapiens) (P10635 whole entry, looked up): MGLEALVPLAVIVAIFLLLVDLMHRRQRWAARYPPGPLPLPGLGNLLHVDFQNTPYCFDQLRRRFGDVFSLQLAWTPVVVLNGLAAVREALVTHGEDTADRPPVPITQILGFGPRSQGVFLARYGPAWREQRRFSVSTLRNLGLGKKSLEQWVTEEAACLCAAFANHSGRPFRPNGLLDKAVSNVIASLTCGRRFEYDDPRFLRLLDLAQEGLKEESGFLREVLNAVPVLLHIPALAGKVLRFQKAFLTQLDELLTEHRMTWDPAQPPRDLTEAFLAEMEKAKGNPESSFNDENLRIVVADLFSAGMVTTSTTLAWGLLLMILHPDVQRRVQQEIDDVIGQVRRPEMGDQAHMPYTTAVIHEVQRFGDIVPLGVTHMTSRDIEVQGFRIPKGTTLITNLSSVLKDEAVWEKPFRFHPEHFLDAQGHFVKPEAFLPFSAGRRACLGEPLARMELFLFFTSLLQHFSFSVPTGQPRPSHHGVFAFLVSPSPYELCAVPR
Sequence of Cytochrome P450 2C9 (Homo sapiens) (P11712 whole entry, looked up): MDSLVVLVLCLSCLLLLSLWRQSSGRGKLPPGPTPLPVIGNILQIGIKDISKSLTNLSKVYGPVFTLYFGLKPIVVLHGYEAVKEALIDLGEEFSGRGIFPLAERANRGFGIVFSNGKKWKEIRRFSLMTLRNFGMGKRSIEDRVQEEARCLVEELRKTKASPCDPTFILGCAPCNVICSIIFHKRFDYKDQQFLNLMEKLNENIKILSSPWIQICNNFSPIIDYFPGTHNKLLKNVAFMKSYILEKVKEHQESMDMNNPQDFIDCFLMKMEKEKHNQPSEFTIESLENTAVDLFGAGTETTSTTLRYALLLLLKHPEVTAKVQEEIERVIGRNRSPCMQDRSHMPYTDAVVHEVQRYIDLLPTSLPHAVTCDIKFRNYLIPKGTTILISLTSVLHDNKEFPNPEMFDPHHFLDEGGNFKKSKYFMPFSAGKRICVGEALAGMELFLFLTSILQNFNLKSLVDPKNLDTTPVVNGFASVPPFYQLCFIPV
Sequence of Protein phosphatase 1D (Homo sapiens) (O15297 whole entry, looked up): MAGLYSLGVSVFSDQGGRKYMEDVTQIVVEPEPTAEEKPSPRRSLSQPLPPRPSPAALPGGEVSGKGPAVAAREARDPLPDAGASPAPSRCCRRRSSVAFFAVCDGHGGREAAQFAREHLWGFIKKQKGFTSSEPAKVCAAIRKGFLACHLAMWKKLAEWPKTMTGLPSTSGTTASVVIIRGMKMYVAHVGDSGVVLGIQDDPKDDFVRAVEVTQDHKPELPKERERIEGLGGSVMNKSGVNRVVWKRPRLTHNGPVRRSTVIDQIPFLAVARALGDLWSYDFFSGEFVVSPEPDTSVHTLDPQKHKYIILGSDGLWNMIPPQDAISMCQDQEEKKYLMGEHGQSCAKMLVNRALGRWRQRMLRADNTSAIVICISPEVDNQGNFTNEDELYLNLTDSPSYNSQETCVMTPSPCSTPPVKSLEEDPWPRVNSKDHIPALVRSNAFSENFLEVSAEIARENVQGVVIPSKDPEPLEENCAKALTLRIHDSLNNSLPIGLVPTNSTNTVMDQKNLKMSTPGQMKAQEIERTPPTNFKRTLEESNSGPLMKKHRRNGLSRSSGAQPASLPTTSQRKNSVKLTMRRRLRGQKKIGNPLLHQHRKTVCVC
Sequence of Papain (Carica papaya) (P00784 whole entry, looked up, the tested form may be a part): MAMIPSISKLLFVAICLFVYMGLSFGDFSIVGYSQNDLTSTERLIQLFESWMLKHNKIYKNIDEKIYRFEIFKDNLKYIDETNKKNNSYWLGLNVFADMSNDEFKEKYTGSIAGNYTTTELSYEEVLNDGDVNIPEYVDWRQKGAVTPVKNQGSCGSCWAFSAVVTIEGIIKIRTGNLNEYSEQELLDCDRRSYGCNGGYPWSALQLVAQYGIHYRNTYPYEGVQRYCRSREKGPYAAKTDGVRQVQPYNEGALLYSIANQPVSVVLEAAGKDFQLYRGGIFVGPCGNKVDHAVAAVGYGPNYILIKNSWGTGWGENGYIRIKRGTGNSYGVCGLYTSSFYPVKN
Sequence of Calcium and integrin-binding protein 1 (Homo sapiens) (Q99828 whole entry, looked up): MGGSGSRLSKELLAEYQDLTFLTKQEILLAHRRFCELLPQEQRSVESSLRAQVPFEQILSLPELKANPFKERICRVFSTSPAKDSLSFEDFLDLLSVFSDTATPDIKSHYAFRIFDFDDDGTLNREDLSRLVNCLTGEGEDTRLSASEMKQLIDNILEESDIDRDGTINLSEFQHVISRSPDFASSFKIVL
Sequence of Single-stranded DNA cytosine deaminase (Homo sapiens) (Q9GZX7 whole entry, looked up): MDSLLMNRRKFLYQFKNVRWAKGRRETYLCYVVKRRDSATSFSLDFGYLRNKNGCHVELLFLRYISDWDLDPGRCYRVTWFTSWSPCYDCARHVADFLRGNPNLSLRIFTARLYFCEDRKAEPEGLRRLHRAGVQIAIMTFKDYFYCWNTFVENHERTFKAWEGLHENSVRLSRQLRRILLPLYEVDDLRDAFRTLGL

For `CCOC(=O)c1cnc2c(cnn2CC)c1NN=C(C)C`, the Potency entry in experiment [1], in experiment [3], in [6], in experiment [7], in experiment [9] and in experiment [11] was “inactive” throughout. Besides, the Potency result in experiment [12] and in experiment [13] was “inactive” each time. The compound was classed as inactive in experiment [2], in experiment [4], in experiment [5] and in experiment [8]. The max response in experiment [10] is 4.21%. The Potency in experiment [14] was 13.8 µM (active).

For the compound `CC(=O)[C@]1(O)Cc2c(O)c3c(c(O)c2[C@@H](O[C@H]2C[C@H](N)[C@H](O)[C@H](C)O2)C1)C(=O)c1ccccc1C3=O`, the Potency in experiment [1] was 1 µM (active); in experiment [15], 2.08 µM (active); in experiment [6], 2 µM (active); in [13] it was 17.4 µM (active); in [17], 0.8 nM (active) and 41.7 nM (active). For the same compound, the result in experiment [2], in [4], in experiment [5] and in experiment [8] was inactive. The Potency result in [3], in experiment [7], in experiment [11], in experiment [14] and in experiment [16] was “inactive” in each case.

`CN(C)CCOC(=O)COc1ccc(Cl)cc1`: the Potency entry in experiment [1], in experiment [18], in experiment [6], in experiment [7], in experiment [9] and in experiment [11] was “inactive” each time. Moreover, the Potency entry in experiment [14], in experiment [16] and in [17] was “inactive” throughout. The outcome in experiment [2], in experiment [4], in experiment [5] and in [8] was inactive.

On to `CC(C)[N+](C)(CCOC(=O)C1c2ccccc2Oc2ccccc21)C(C)C`, for which the Potency entry in experiment [1], in experiment [3], in experiment [6], in [7], in experiment [9] and in experiment [12] was “inactive” in each case. In addition, the Potency entry in [14], in experiment [16] and in [17] was “inactive” throughout. For the same compound, the outcome in [2], in experiment [4], in experiment [5] and in experiment [8] was inactive. Moreover, the Potency in [13] is 0.309 µM (active).

With `NCCCNCCSP(=O)(O)O`, the Potency result in [1], in [6], in experiment [7], in [9], in [11] and in [16] was “inactive” throughout. Besides, the activity change, negative = inhibition in experiment [18] was 3.17% [at 9.18 µM]; in [4], 1.47% [at 11.5 µM]; in experiment [13], -0.206% [at 11.5 µM]; in experiment [14], 13.8% [at 11.5 µM]. Also, the call in experiment [2], in experiment [5] and in experiment [8] was inactive. Moreover, the outcome in [17] is “inactive [at 9.23 µM]”.

Turning to `CC(=O)OCC1=C(C(=O)O)N2C(=O)[C@@H](NC(=O)Cc3cccs3)[C@H]2SC1`, the Potency entry in experiment [1], in experiment [3], in experiment [6], in experiment [7], in experiment [9] and in experiment [11] was “inactive” throughout. Further, the Potency entry in [12], in experiment [13], in [14], in [16] and in [17] was “inactive” throughout. In addition, the outcome in [2], in experiment [4], in [5] and in experiment [8] was inactive.

In the case of `C[C@]12CCC(=O)C=C1CC[C@@H]1[C@@H]2C(=O)C[C@@]2(C)[C@H]1CC[C@]2(O)C(=O)CO`, the Potency result in experiment [1], in experiment [18], in experiment [6], in [7], in [9] and in [11] was “inactive” each time. The Potency result in experiment [13], in experiment [14] and in [17] was “inactive” each time. Also, the outcome in experiment [2], in experiment [4], in experiment [5] and in [8] was inactive.

On to `O=C(O)CN(CCOCCOCCN(CC(=O)O)CC(=O)O)CC(=O)O`, for which the Potency entry in [1], in [6], in experiment [7], in experiment [11] and in experiment [16] was “inactive” throughout. Also, the activity change, negative = inhibition in [18] is 1.04% [at 0.727 µM]; in experiment [4], -3.01% [at 0.575 µM]; in experiment [9], 0.103% [at 1.07 µM]; in experiment [13] it was 2.42% [at 0.91 µM]; in [14], 9.82% [at 0.91 µM]. Besides, the outcome in [2] and in [8] was inactive. For the same compound, the % pathology change, negative = correction in [12] is 13.7% [at 0.369 µM]. Further, the activity change, negative = viability loss in [17] was 5.34% [at 0.588 µM].

On to `CNCCC(Oc1ccccc1OC)c1ccccc1` (stereo not drawn), for which the Potency entry in [1], in experiment [18], in experiment [6], in experiment [7], in experiment [9] and in experiment [14] was “inactive” throughout. For the same compound, the Potency entry in experiment [16] is “inactive”. Besides, the compound was classed as inactive in experiment [2], in experiment [4], in [5] and in [8]. In experiment [13], the Potency was 1.74 µM (active).
